# KB-V1 cytotox: kills drug-selected multidrug resistant KB-V1 cells; KB-V1 MDR cells viability, CellTiter-Glo, 72 h; Potency, µM (titrated, usually from 46.1 µM), usual class: cytotoxic; 3.4% of 400,000 active; further: nearly all actives have a fitted effect of over 60% in size
#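 Readout: CellTiter-Glo luminescence, 10 min after addition. Cells: KB-V1 MDR subline, 72 h at 37 degrees C with compound. Analysis: corrected, normalized data fitted to concentration-effect curves.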
# Giardia killer: Giardia lamblia killing; Giardia lamblia trophozoite viability; AID 540267; activity change, % at 7.66 µM, hits read low; 0.15% of 340,000 active; in the data active means activity change below about -80%; inconclusive means between about -30% and that limit;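 further: parasites exposed to compound for two days anaerobically before the ATP read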
#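 Compounds were tested on trophozoites seeded at 100 cells/well and held 48 hrs at 37 deg C anaerobically. An ATP-based luminescent kit measured the remaining live cells.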
# MCF10A rerep: inducers of DNA re-replication in MCF 10A breast cells; Potency, µM (top dose mostly 46.1 µM), usual class: activators; 2.9% of 350,000 active; MCF 10A DNA re-replication, Hoechst nuclear intensity, 48 h; AID 624296; further: nearly all actives have a fitted effect of over 50% in size
# S-ASM inh: human S-ASM enzyme inhibition | P17405 | placental ASM, HMU-PC fluorogenic substrate, 60 min | Potency, µM (doses to about 57.5 µM), hits mostly inhibitors | 0.006% of 340,000 active
# Target sequence (P17405 47-631 limits assumed): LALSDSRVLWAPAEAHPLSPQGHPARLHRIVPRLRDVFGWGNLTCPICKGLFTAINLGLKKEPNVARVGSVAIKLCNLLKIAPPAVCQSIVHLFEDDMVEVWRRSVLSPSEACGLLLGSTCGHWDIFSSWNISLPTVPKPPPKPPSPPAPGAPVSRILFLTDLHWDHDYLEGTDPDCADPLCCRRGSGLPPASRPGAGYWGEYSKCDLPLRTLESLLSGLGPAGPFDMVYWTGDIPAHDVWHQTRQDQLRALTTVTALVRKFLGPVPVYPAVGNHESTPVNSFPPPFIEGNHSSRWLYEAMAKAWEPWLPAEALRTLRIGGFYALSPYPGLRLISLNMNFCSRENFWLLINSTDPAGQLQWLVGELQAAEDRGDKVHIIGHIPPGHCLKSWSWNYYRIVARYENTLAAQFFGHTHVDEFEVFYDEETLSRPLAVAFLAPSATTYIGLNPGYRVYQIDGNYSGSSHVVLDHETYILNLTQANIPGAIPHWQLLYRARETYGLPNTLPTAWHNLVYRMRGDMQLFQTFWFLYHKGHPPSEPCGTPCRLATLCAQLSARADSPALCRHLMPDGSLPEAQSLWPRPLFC
#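 Fluorogenic HMU-PC substrate (9 uM final) is turned over by placental ASM in 60 min at 37 C after a 10 min compound preincubation. Reaction ended by alkaline stop (pH 10), with fluorescence read at 386/447 nm.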
# KB-3-1 cytotox: KB-3-1 parental cell cytotoxicity; 1.4% of 400,000 active; KB-3-1 viability, CellTiter-Glo ATP luminescence, 72 h; AID 1347075; Potency, µM (highest dose often 46.1 µM), most hits filed as cytotoxic; further: nearly all actives have a fitted effect of over 60% in size
#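 Parental KB-3-1 adenocarcinoma cells in phenol-red-free DMEM with 10% FBS were pin-treated with compounds at several concentrations, incubated 72 h at 37 °C, and viability read by CellTiter-Glo luminescence; concentration-effect curves were fitted after normalization.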
# SW480 rerep: induces DNA re-replication in SW480 colon adenocarcinoma cells | SW480 DNA re-replication, Hoechst DNA content imaging, 48 h | Potency, µM (series often up to 46.1 µM), actives largely listed as activators | 1.8% of 340,000 active; further: nearly all actives have a fitted effect of over 55% in size
#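 Image-based DNA-content assay: after two days of treatment, nuclei were labelled with the DNA dye Hoechst and imaged, and hits were compounds raising the count of nuclei showing high fluorescence intensity.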
# Numbers stand for hits; i = inactive; ? = inconclusive; nt = no result given. A selection: hits, their analogues and other compounds. The true share with any hit is near 6.9%. Unless noted, the call rests on the fitted dose curve; in most records, active means well fitted curve in the direction sought with a large enough effect; inconclusive means small, poorly fitted or top-dose-only effect, or another doubt; inactive means no such curve, though single readings can be large; an effect the other way counts as inactive or inconclusive.
SMILES,KB-V1 cytotox,Giardia killer,MCF10A rerep,S-ASM inh,KB-3-1 cytotox,SW480 rerep
C=CCSC1=NC(=O)/C(=C/c2cccs2)S1,i,i,18µM,i,i,i
CC(C)Cn1nc(NC(=O)c2cccc(Cl)c2)c2cc3ccccc3nc21,?,nt,nt,nt,i,nt
CC1=C/C(=C\c2ccc(N(C)C)cc2)c2ccccc21,i,nt,nt,nt,i,nt
Cc1ccc(Oc2cc(NC(=O)CCCn3nc([N+](=O)[O-])cc3C)cc([N+](=O)[O-])c2)cc1,5.17µM,i,i,i,i,i
COc1ccccc1Nc1nc(-c2ccc(F)cc2)c2c(n1)-c1ccccc1OC2,i,nt,nt,nt,i,nt
Cc1ccc(S(=O)(=O)NCc2ccc(C(=O)N3CCc4ccccc4C3)cc2)cc1,4.61µM,?,i,i,i,i
CCOc1ccccc1C1C(C(=O)N2CCCCC2)=C(C)Nc2nc3ccccc3n21 (centres undefined),i,nt,nt,nt,i,nt
CCCCCCCCN1C(=O)[C@H](CC(=O)NCCCC)C[C@@]2(C(=O)OC)CC(C)(C)CC=C12,20.6µM,nt,nt,nt,?,nt
Clc1ccc(CN2CCC(c3nc4ccc(Cl)cc4[nH]3)CC2)cc1,21µM,i,?,i,?,?
NS(=O)(=O)Cc1noc2ccccc12,i,i,i,i,i,i
Fc1ccc(Br)cc1C1C=C(c2ccc(Br)s2)Nc2ncnn21 (centres undefined),?,i,?,i,?,0.58µM
CSc1ccc(C(=O)c2[nH]c(=O)[nH]c2C)cc1,5.8µM,i,i,i,i,i
CCOC(=O)N1CCN(Cc2ccccc2Cl)CC1,i,i,i,i,i,i
CCOC(=O)c1ccc(NC(=O)CN2C(=O)NC3(CCCCCCC3)C2=O)cc1,i,i,?,i,7.31µM,?
Cc1ccccc1CN1Cc2cccc3c2[C@H](C=CC3)CC1=O,?,nt,nt,nt,i,nt
CC(=O)n1cc(C(C[N+](=O)[O-])SCCN)c2ccccc21 (centres undefined),?,i,5.2µM,i,?,6.5µM
CCOc1ccccc1NC(=O)CSc1nnnn1-c1ccc(C(=O)OC)cc1,i,i,i,i,i,i
COc1ccc(OC)c(NC(=O)CSC2=C(C#N)C(c3ccco3)C3=C(CCCC3=O)N2)c1 (centres undefined),i,i,?,i,i,16.4µM
COc1ccc(-n2nc(C#N)c(Cl)cc2=O)cc1,i,i,0.731µM,i,?,?
O=C1N(Cc2cccc(C(F)(F)F)c2)c2ccccc2S(=O)(=O)N1c1cccc(Cl)c1,?,nt,nt,nt,i,nt
CCOc1ccc2nc(NC(=O)c3cc(=O)c4ccc(C)cc4o3)sc2c1,?,nt,nt,nt,i,nt
CCOC(=O)c1cc(-c2ccc(F)cc2)n(CCC(=O)NCCc2ccc(C)cc2)c1C,i,nt,nt,nt,i,nt
CN(C)S(=O)(=O)c1cccc(NC(=O)CCNC(=O)Nc2ccccc2)c1,i,i,i,i,i,i
Cc1c(C)n(CCN(C)C)c2ccc(C(=O)OCCN(C)C)cc12,i,i,i,i,i,i
CCOc1cc(NC(=O)CCl)c(OCC)cc1NC(=O)CCl,?,i,6.51µM,i,20.6µM,3.26µM
SMILES,KB-V1 cytotox,Giardia killer,MCF10A rerep,S-ASM inh,KB-3-1 cytotox,SW480 rerep
OC(Cc1ccccc1Br)c1ncc(-c2ccc(Cl)cc2)[nH]1 (centres undefined),?,nt,nt,nt,i,nt
Cn1c(C(=O)Nc2ccc3c(c2)OCCO3)cc2sccc21,14.6µM,?,i,i,i,i
O=C1NCC(=O)N2C(c3ccccc3)c3[nH]c4ccccc4c3C[C@@H]12 (some centres undefined),i,i,i,i,i,i
COc1ccc(-c2ccc(C(=O)Nc3cccc(C(F)(F)F)c3)c3occc23)c(C)c1,i,nt,nt,nt,i,nt
Cc1nc2ccc(NS(=O)(=O)c3ccc(F)c(F)c3F)cc2s1,i,i,i,i,i,i
CCCCCCCCCCCC(=O)OCC(O)C1OCC(O)C1O (centres undefined),nt,nt,i,nt,nt,i
COC(=O)c1sccc1NC(=O)Cn1nnc(-c2ccc(C)cc2)n1,21µM,i,i,i,i,i
O=C(CN1CCN(c2ccc(O)cc2)CC1)Nc1cc([N+](=O)[O-])ccc1Cl,8.2µM,i,i,i,i,i
COc1ccccc1C1SCCN1S(=O)(=O)c1cccc(C(F)(F)F)c1 (centres undefined),16µM,i,i,i,i,i
Cc1ccc(C(C(=O)NCc2ccco2)N(C(=O)CNC(=O)c2cccs2)c2c(C)cccc2C)cc1 (centres undefined),i,?,18.4µM,i,i,?
Cc1n[nH]c(=O)n1-c1cccc(C(F)(F)F)c1,i,i,i,i,i,i
Cc1nc(Nc2ccc(Cl)c(Cl)c2)sc1C(=O)Nc1ccccc1,i,i,23.1µM,?,?,i
Cc1ccc(Nc2cc(C)c3c(O)cccc3n2)cc1C,i,i,i,i,i,i
CC(NC(=O)C1CCN(S(=O)(=O)c2ccc(F)cc2)CC1)c1ccccc1 (centres undefined),i,nt,nt,nt,i,nt
O=C(NNC(=O)C1CCN(S(=O)(=O)c2c(Cl)cccc2Cl)CC1)c1ccccc1O,18µM,i,?,i,?,?
N#C/C(=C(/O)c1ccc(F)cc1)c1nc2ccccc2s1,?,i,?,i,8.2µM,i
CCC(=O)Nc1nc(-c2ccc3c(c2)CC(C)N3S(C)(=O)=O)cs1 (centres undefined),i,i,i,i,?,i
O=C(c1ccc2c(=O)n(Cc3ccco3)c(=S)[nH]c2c1)N1CCN(Cc2ccccc2)CC1,21µM,i,?,i,?,i
Cc1ccc(C)c(Oc2cc(NC(=O)CCCn3nc(C)c([N+](=O)[O-])c3C)cc([N+](=O)[O-])c2)c1,10.3µM,i,?,i,?,?
Cc1ccc(OCC(=O)N/N=C\c2c(C)n(C)c3ccccc23)c([N+](=O)[O-])c1,?,i,?,?,?,14.6µM
Cc1nc(N2CCN(Cc3ccccc3)CC2)nc2c1C(=O)CC(C)C2 (centres undefined),20.6µM,i,i,i,i,i
CCCSc1nnc(Sc2nnnn2-c2ccccc2)s1,13µM,i,?,i,5.17µM,6.51µM
O=C(O)Cc1ccc(NS(=O)(=O)c2ccc3c(c2)OCCO3)cc1,?,nt,nt,nt,i,nt
COc1ccc(OCc2ccc(-c3nc(C#N)c(NCc4ccc(F)cc4)o3)o2)cc1,i,nt,nt,nt,i,nt
Cc1cc(C(=O)CSc2nnc(N)s2)c(C)n1Cc1cccs1,23µM,i,i,i,?,i
CC(C)CCOc1ccc(CC(=O)NO)cc1,i,nt,nt,nt,i,nt
Cc1c(C(=O)Nc2ccc(C(C)C)cc2)sc2nc3n(c(=O)c12)CCC3,i,nt,nt,nt,?,nt
CCOC(=O)c1cc(C(C)C)sc1NC(=O)COC(=O)CCS(=O)(=O)c1ccccc1,18µM,i,i,i,i,?
O=C(/C=C/c1ccc(C(F)(F)F)cc1)Nc1cccc([S+](=O)([O-])Nc2ccccc2F)c1,i,nt,nt,nt,i,nt
